In PubChem BioAssay AID1053173 (Broad Institute, 2014):
The whole screen tested about 1,500 compounds, of which about 390 (26%) were called active. The rule behind the calls is not given here. The list is a sample of the results. Results with a measured potency or affinity are listed apart.

target: Histone-lysine N-methyltransferase NSD2 (Homo sapiens) (UniProt O96028); experiment: blockers of NSD2 H4 peptide methylation – biochemical, AlphaScreen, cherry-picked samples, dose response (AID 1053173); conditions: 120 min; series mostly up to 10 µM; activity change, negative = inhibition: at the top concentration;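 note: 0% = neutral control wells and -100% = positive control wells on each plate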
Sequence (O96028 whole entry, looked up): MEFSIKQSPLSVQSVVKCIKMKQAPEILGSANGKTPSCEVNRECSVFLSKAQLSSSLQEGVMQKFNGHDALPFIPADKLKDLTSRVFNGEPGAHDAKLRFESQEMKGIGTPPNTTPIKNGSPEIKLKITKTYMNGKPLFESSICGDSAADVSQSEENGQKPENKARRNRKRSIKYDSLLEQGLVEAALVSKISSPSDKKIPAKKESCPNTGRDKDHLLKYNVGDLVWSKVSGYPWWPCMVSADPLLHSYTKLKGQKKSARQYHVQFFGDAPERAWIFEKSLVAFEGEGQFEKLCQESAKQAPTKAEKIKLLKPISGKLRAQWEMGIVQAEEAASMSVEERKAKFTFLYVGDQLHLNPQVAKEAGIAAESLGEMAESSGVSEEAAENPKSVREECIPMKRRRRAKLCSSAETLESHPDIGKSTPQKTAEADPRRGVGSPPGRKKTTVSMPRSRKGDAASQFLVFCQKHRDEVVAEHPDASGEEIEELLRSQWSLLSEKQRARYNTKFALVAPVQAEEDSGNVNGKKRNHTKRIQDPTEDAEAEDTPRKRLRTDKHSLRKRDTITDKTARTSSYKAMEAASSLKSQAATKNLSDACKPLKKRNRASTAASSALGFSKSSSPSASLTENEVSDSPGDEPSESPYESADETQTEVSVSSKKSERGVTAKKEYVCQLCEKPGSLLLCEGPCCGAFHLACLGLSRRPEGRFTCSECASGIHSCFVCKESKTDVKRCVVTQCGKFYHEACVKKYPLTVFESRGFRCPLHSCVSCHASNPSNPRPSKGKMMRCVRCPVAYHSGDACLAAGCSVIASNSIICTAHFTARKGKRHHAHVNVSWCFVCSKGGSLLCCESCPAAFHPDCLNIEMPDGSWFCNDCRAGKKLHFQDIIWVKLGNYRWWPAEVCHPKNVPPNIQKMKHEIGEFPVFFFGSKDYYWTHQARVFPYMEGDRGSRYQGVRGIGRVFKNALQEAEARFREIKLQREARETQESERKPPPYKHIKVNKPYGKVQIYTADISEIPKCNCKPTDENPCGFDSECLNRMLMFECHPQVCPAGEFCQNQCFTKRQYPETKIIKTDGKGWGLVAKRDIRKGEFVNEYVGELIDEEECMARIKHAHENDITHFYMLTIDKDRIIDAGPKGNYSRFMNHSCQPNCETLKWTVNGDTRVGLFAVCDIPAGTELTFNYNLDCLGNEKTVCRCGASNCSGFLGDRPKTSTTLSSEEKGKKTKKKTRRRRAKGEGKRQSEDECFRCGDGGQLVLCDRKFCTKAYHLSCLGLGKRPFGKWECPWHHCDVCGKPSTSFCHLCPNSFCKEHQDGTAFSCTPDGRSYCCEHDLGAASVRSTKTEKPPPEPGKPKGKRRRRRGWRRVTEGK

Activity change, negative = inhibition, inactive:
CCOC(=O)C1(C)CCCN1C(=O)c1cccc(F)c1 (stereo not given) 1.47%, CC1(CC(=O)N/N=C/c2cc([N+](=O)[O-])c(O)cc2O)OCCO1 -0.127%, Cc1cc(NC(=O)COC(=O)c2cccc(S(=O)(=O)N3CCOCC3)c2)no1 2.01%, C/C(=N\NC(=O)CSc1nc2ccccc2o1)c1ccc(O)cc1 2.05%, O=C(CSc1nc(-c2ccccc2)c(-c2ccccc2)o1)Nc1nnc(-c2ccccc2)s1 -2.84%, O=C(CNc1ccc(F)cc1)N/N=C/c1c(O)ccc2ccccc12 3%, C=CCn1c(-c2ccc(OC)cc2)nc2nc3ccccc3nc21 -2.2%, O=c1[nH]c(CN2CCOCC2)nc2cc(Cl)ccc12 0.642%, CCOc1cc(/C=C/C(=O)OCC(=O)NCCN2C(=O)CSC2=O)ccc1OCC(C)C 2.25%, Cc1cccc(-n2c3nc(=O)[nH]c(=O)c-3cc3cc([N+](=O)[O-])ccc32)c1 -12%, Cc1c(N=NC2=C(O)CC(C)(C)CC2=O)c(=O)n(-c2ccccc2)n1C 3.54%, Cc1c(NC(=O)CN2C(=O)C(=O)c3ccccc32)c(=O)n(-c2ccccc2)n1C 0.571%, C/C(=C\C(=O)c1cccnc1)Nc1ccc(O)cc1 -3.39%, COc1ccc(CCNC(=O)CN2C(=O)C(=O)N(C3CCCC3)C2=O)cc1OC 2.65%, CN(C)Cc1csc(NC(=O)Nc2cccc(Cl)c2)n1 -0.974%, Cn1c(N2CCCC2)nc2c1c(=O)n(Cc1ccc(Cl)cc1)c(=O)n2C -0.716%, COCCN(C(=O)CCC(=O)Nc1cc(C)on1)C(C(=O)NC(C)(C)C)c1ccccc1Cl (stereo not given) -3.87%, COc1ccc(C(C[N+](=O)[O-])c2c(C)[nH]n(-c3ccccc3)c2=O)cc1 (stereo not given) -10.7%, COc1ccc(Cc2ccccc2C(=O)O)cc1 8.87%, O=C(NNS(=O)(=O)c1ccc(F)cc1F)c1csc(-c2cccnc2)n1 -7.29%, O=C(NCCN1CCCCC1)/C(=C/c1ccco1)NC(=O)c1ccccc1 -0.137%, O=C(CCc1ccccc1)NCCCN1CCOCC1 5.13%, O=C(COc1ccccc1O)NCCN1CCOCC1 10.2%, Cc1nn2c3ccccc3n(CCN3CCCCC3)c2nc1=O -2.99%, O=C(NCCCN1CCCC1=O)Nc1ccc(Cl)cc1Cl 0.099%, O=C(O)Cc1sc(NC2CCCCC2)nc1-c1ccc(Cl)cc1 -7.89%, Cn1c(=O)c2c(nc(CN3CCC(C(N)=O)CC3)n2Cc2ccccc2Cl)n(C)c1=O 0.375%, Cc1ccc(-n2c(C)c(C)c3c(N)ncnc32)cc1 -6.2%, CC(=O)c1ccc(-n2c(-c3cc(-c4ccco4)[nH]n3)n[nH]c2=S)cc1 -6.71%, Cc1cc(=O)[nH]c(COc2ccccc2)n1 -1.09%, COC(=O)COc1ccc(S(=O)(=O)NCC2CCCO2)cc1Cl (stereo not given) 1.32%, Cc1ccc(Nc2nc(-c3ccc(O)c(O)c3)cs2)nc1 -17.4%, CCOC(=O)c1sc(NC(=O)COc2ccc3c(c2)OCO3)nc1C 5.82%, COc1ccccc1OCCOc1ccc(/C=C2\C(=N)N3N=C(S(C)(=O)=O)SC3=NC2=O)cc1 -8.8%, O=C(C=Cc1ccccc1)c1cc(Br)ccc1O -0.786%, Cc1sc2ncnc(SCC(=O)Nc3ccc(CN4CCCC4)cc3)c2c1C -4.45%, Nc1nc(O)c(Sc2ccccc2[N+](=O)[O-])c(=O)[nH]1 -5.06%, Nn1cnnc1N/N=C/c1ccc(Cl)c([N+](=O)[O-])c1 -9.15%, Cc1c(-c2ccc(/C=N/NC(=O)C(=O)Nc3ccccc3F)o2)cccc1[N+](=O)[O-] -1.12%, CC1CCC2C(C1)c1sc(=O)[nH]c1SC2(C)C (stereo not given) 1.19%, COc1ccc(-n2ncc3c(NCCCn4ccnc4)ncnc32)cc1 4.21%, N#Cc1ccccc1OCC(=O)OCC(=O)N1CCN(C(=O)c2ccco2)CC1 -0.885%, CCCC(=O)Nc1cc(C)cn(Cc2c(F)cccc2Cl)c1=O -4.87%, COc1ccc(-n2nnnc2SCC(=O)c2ccc3c(c2)OCCO3)cc1 -1.12%, COc1ccc(OCC(=O)NNc2c3ccccc3nc3ccccc23)cc1 2.29%, CCOC(=O)N1CCN(C(=S)NCCOC)CC1 -0.483%, O=C(CC1(O)C(=O)Nc2cc(Cl)cc(Cl)c21)c1ccncc1 (stereo not given) -2.95%, CC1CCCN(S(=O)(=O)c2ccc(NC(=O)CN3CCN(C)CC3)cc2)C1 (stereo not given) 0.323%, O=C(NCc1ccc(Cl)cc1)c1ccc(S(=O)(=O)N2CCCCC2)cc1 -0.074%, CC(C)c1ccc(S(=O)(=O)N2CCN(CC(=O)Nc3ccc(Cl)cc3F)CC2)cc1 4.54%, O=C(c1ccc(S(=O)(=O)N2CCOCC2)cc1)N(c1cccc(Cl)c1)C1C=CS(=O)(=O)C1 (stereo not given) -0.178%, NS(=O)(=O)c1ccc(S(=O)(=O)N2CCN(C3CCCC3)CC2)cc1 -3.4%, Cc1cccc(NC(=S)N2CCN(c3ccccc3F)CC2)c1C -0.373%, Cc1ccc(C(=O)C2CCN(S(=O)(=O)c3ccc(C(=O)O)cc3)CC2)cc1 -3.03%, CCc1cc(OCCN2C(=O)NC(C)(C)C2=O)ccc1Cl 1.68%, S=C1NCN(Cc2ccco2)CN1CCc1ccccc1 5.17%, Cc1ncc(CO)c2c1Oc1nc(-c3ccccc3)nc(SCC(=O)N3CCOCC3)c1C2 -9.28%, CCOC(=O)C(CCCP(=O)(c1ccccc1)c1ccccc1)(NC(C)=O)C(=O)OCC 5.47%, O=C(Cn1cc(C(F)(F)F)ccc1=O)Nc1ccc2c(c1)OCCO2 6.43%, Cc1ccc(Nc2nnc(SCC(=O)Nc3ccc(S(=O)(=O)N4CCOCC4)cc3)s2)cc1 2.86%, CCN(CC)c1ccc(NC(=O)COC(=O)c2ccc3ccccc3n2)cc1 -7.11%, COC(=O)C(C)(C)NC(=O)c1cccs1 -0.795%, COc1ccc(OC)c(-c2csc(-c3cccs3)n2)c1 1.38%, COc1ccc(NC(=O)CN2CCN(S(=O)(=O)N3CCCCCC3)CC2)cc1 -1.77%, CCOC(=O)c1ccc(S(=O)(=O)N2CCN(c3ccccn3)CC2)cc1 -2.16%, O=C(Nc1ccccc1)OCCCCOC(=O)Nc1ccccc1 4.68%, CCc1nc2ccc(C)cc2c(C(=O)NC2CCCCC2C)c1C (stereo not given) -2.38%, O=C(O)c1ccccc1NS(=O)(=O)c1ccc2ccccc2c1 1.41%, CCOc1ccccc1Nc1nnc(SCc2ccc(C(=O)OC)o2)s1 -2.68%, COCCNC(=O)c1ccc(CN2CCc3ccccc3C2)cc1 -4.36%, Cc1ccc(C(=O)Cn2cc([N+](=O)[O-])nc2C)cc1 7.26%, CC(C)(C)C1CCC2(CC1)C(Nc1cccc(C(F)(F)F)c1)=NC(=S)N2CC#N (stereo not given) 2.06%, COc1ccc(CCC(=O)NCCOc2ccccc2Cl)cc1 -0.849%, CSc1nsc(SCC(=O)Nc2cccc(NC(C)=O)c2)n1 -3.52%, Cc1cccnc1NC(=O)c1ccc(S(=O)(=O)N2CC(C)OC(C)C2)cc1 (stereo not given) 1.6%, O=C1CCCC(O)=C1N=Nc1cccc(C(=O)O)c1 -10.6%, O=C(NNC(=O)c1cccs1)c1ccc(Cl)c([N+](=O)[O-])c1 -1.5%, COc1ccccc1C(=O)NNC(=O)Cc1ccccc1 0.425%, CC(C)CC(=O)N1CCC(O)(CS(=O)(=O)Cc2ccccc2Cl)CC1 -0.256%, O=C(CC(=O)NCCc1ccccc1)NCCc1ccccc1 2.4%, O=C(CNC(=O)c1ccco1)NCC(=O)OCc1ccccc1Cl -2.17%, O=C(NC1=NCCS1)c1csc2ccccc12 3.99%, O=C(Nc1cc(C(F)(F)F)ccc1N1CCCC1)C1CC(=O)N(Cc2ccccc2)C1 (stereo not given) -0.7%, Cc1cc(C)c(NC(=S)N(C)C)cc1C 6.18%, COc1ccc(C2/C(=C(\O)c3cccc(OC)c3)C(=O)C(=O)N2c2ccccn2)cc1 (stereo not given) -2.01%, COc1ccc(C(=O)N[C@H](C(=O)NCc2ccc(C)cc2)C(C)C)cc1 -3.5%, Cc1ccc(C)c(S(=O)(=O)N2CCCOC2CNC(=O)C(=O)NCc2cccnc2)c1 (stereo not given) -1.12%, Nc1c2c(=O)[nH]c(O)cc2nn1-c1ccccc1 -2.54%, COc1ccc(OC)c(C(=O)Nc2c(O)ccc3ccccc23)c1 0.436%, O=c1[nH]c(CN2CCCCC2)ccc1O -3.02%, Cc1cc(=O)n2[nH]c(-c3ccco3)nc2n1 -15.9%, Cc1onc(-c2c(Cl)cccc2Cl)c1C(=O)ONC(=O)c1cc(C(F)(F)F)cc(C(F)(F)F)c1 5.31%, O=[N+]([O-])c1ccc(-c2cccnc2)cc1 -0.274%, O=c1c2ccc([N+](=O)[O-])cc2sn1-c1ccccc1 -8.02%, CCOc1ccccc1NCc1nnc(-c2ccccc2)o1 1.86%, O=C(c1cc(-c2ccc(Cl)c(Cl)c2)on1)N1CCCCCC1 3.26%, COc1ccc(C)cc1S(=O)(=O)Nc1ccccc1C 2.58%, O=[N+]([O-])c1ccc(N(CC(O)CN2CCCCC2)S(=O)(=O)c2ccccc2)cc1 (stereo not given) 2.36%, O=S(=O)(c1ccc2c(c1)nc1n2CCC1)N1CCOCC1 -0.647%, CCCc1nc2sc3ccccc3c(=O)c2c(=O)n1Cc1ccccc1 -0.876%, CCOc1ccccc1N(CC(=O)NCCc1ccc(OC)c(OC)c1)S(=O)(=O)c1ccccc1 0.589%, COc1ccc(CCNc2c([N+](=O)[O-])ncn2C)cc1OC 4.09%, COCc1[nH][nH]c(=O)c1C=NCC(=O)OC -0.914%, N=C1C(c2nc(-c3ccc(F)cc3)cs2)=C(O)CN1Cc1ccc(Cl)cc1 0.005%, CC(C)(C)c1[nH]nc2c1C(C1C=CCCC1)C(C#N)=C(N)O2 (stereo not given) 0.027%, O=C(NC1CCCCC1)c1ccc(S(=O)(=O)NCc2ccco2)cc1 -4.03%, Cn1c(=O)c2c(-c3ccccc3)n(Cc3cccnc3)cc2n(C)c1=O -1.34%, CCOC(=O)c1c(C)[nH]c(C(=O)NCCN2CCOCC2)c1C -4.3%, O=C(CCCN1C(=O)/C(=C/c2cccs2)SC1=S)Nc1ccc(O)c(C(=O)O)c1 -19.5%, O=C(CCCN1C(=O)/C(=C/c2ccccc2)SC1=S)Nc1ccc(C(=O)O)c(O)c1 -8.83%
